Laboratory results: PubChem BioAssay (NCATS)
Records with an inconclusive call do not appear. Calls of active or inactive are those of the source. Unless noted, the call rests on the fitted dose curve; in most records, active means well fitted curve in the direction sought with a large enough effect; inconclusive means small, poorly fitted or top-dose-only effect, or another doubt; inactive means no such curve, though single readings can be large; an effect the other way counts as inactive or inconclusive.

Key:
[1] = Validation qHTS assay for inhibitors of Activation Induced Cytidine Deaminase (AID): UDG Counterscreen signal (AID 1347427)
Summary of the method: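 Fluorescence at 560 nm excitation, 665 nm emission reports UDG signal after 250 mM NaOH (2x) addition and 30 min. Enzymes (AID 1 uM, UDG 2 U/mL, at 4/3x) preincubated 10 min with compound, then 4 h with 4x 250 nM DJC20/DJC23 substrate at room temperature.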

[2] = target: Single-stranded DNA cytosine deaminase (Homo sapiens) (UniProt Q9GZX7); experiment: Validation qHTS assay for inhibitors of Activation Induced Cytidine Deaminase (AID): AID signal (AID 1347429)
Summary of the method: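 Compounds (up to 114 uM final) are tested against AID plus UDG using DJC20/DJC23 FRET substrate. Reactions incubate 4 hr at room temperature, receive NaOH for 30 min, and are read at Ex 540/Em 590 nm.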

[3] = Primary qHTS for inhibitors of La Crosse Virus (LACV) - induced cell death in SH-SY5Y cells (AID 1508616);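 further: top concentration of the series differs between compounds; higher means more rescue of cells from virus-induced death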
Summary of the method: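 Screening measures cell viability in LACV-infected SH-SY5Y cultures. Compound was added before virus (0.01 MOI), and ATP was detected by luminescence 6 days later.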

[4] = Primary qHTS for small molecule stabilizers of the endoplasmic reticulum resident proteome: Secreted ER Calcium Modulated Protein (SERCaMP) assay (AID 1508630)
Summary of the method: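 The SH-SY5Y reporter protocol was run at 3 concentrations up to 38.3 uM (primary) or 11 concentrations (follow-up): 16 h compound, 100 nM thapsigargin for 4 h, then extracellular luciferase luminescence.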

[5] = target: Protein phosphatase 1D (Homo sapiens) (UniProt O15297); experiment: Rhodamine-PBP qHTS Assay for Modulators of WT P53-Induced Phosphatase 1 (WIP1) (AID 1347425)
Summary of the method: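 Read-out: Rhodamine-PBP fluorescence (ex 525/em 598 nm) for released Pi, read each minute for 11 min after adding 10 uM VEPPL-pS-QETFS; signal taken as f1 minus pre-substrate f0. Enzyme 5 nM WIP1 with 1 hr room-temperature compound preincubation.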

[6] = A High-Content qHTS Against Drug Library for the Identification of Small Molecules that Inhibit DYT1 Early Onset Primary Dystonia-Associated Cell Pathology (AID 1645839; calls by dose curve; further: potency means the concentration at half of the fitted maximal effect)
Summary of the method: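 Induced EGFP-delE TorsinA cells are imaged after 48 h of compound treatment. Punctate fusion-protein distribution gives the %pathology value, while nuclei counts flag toxicity. Wild-type EGFP-hTOR1A cells define the normal pattern.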

[7] = target: Cytochrome P450 2C9 (Homo sapiens) (UniProt P11712); experiment: Cytochrome P450 family 2 subfamily C member 9 (CYP2C9) small molecule antagonists: luciferase biochemical (cell-free) qHTS assay (AID 1645842; active means well fitted curve in the direction sought with a large enough effect in the repeat runs; an effect the other way counts as inactive or inconclusive; further: nearly all actives have a fitted effect of over 55% in size; further: potency means the concentration at half of the fitted maximal effect)
Summary of the method: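 P450-Glo CYP2C9 system: proluciferin substrate with enzyme in mix containing 0.4% BSA, 10 min at room temperature, then NADPH regeneration solution added and incubated 1 h at 37C. Detection reagent stopped reaction; luminescence read after 20 min as RLU.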

[8] = target: Cytochrome P450 2D6 (Homo sapiens) (UniProt P10635); experiment: Cytochrome P450 family 2 subfamily D member 6 (CYP2D6) small molecule antagonists: luciferase biochemical (cell-free) qHTS assay (AID 1645840; active means well fitted curve in the direction sought with a large enough effect in the repeat runs; an effect the other way counts as inactive or inconclusive; further: nearly all actives have a fitted effect of over 55% in size; further: potency means the concentration at half of the fitted maximal effect)
Summary of the method: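 P450-Glo CYP2D6 system: proluciferin substrate converted by enzyme to luciferin, read by luminescence proportional to activity. Enzyme-substrate mix with compound 10 min at room temperature, then NADPH regeneration 1 h before detection reagent.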

[9] = target: Calcium and integrin-binding protein 1 (Homo sapiens) (UniProt Q99828); experiment: Primary qHTS for Identification of Calcium Integrin Binding Protein 1 (CIB1) Competitor (AID 1508620);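 further: GST tagged CIB1 binding a fluorescein labelled alphaIIb integrin peptide tracer; top concentration of the series differs between compounds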
Summary of the method: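 Fluorescence polarization competition: CIB1-GST (1 uM final) preincubated with compound 15 min at room temperature, then FITC-labeled alphaIIb peptide (100 nM final) added for another 15 min. Polarization read at Ex 480/Em 540.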

[10] = target: Cytochrome P450 3A4 (Homo sapiens) (UniProt P08684); experiment: Cytochrome P450 family 3 subfamily A member 4 (CYP3A4) small molecule antagonists: luciferase qHTS assay (AID 1645841; active means well fitted curve in the direction sought with a large enough effect in the repeat runs; an effect the other way counts as inactive or inconclusive; further: nearly all actives have a fitted effect of over 45% in size)
Summary of the method: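 P450-Glo CYP3A4 enzyme with proluciferin substrate was preincubated with DMSO-dissolved compounds for 10 min at room temperature. NADPH regeneration solution started a 1 h reaction. Detection reagent stopped it, and luminescence was read after 20 min.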

Measured: Potency

Chain of Protein phosphatase 1D (Homo sapiens) (O15297 whole entry, looked up): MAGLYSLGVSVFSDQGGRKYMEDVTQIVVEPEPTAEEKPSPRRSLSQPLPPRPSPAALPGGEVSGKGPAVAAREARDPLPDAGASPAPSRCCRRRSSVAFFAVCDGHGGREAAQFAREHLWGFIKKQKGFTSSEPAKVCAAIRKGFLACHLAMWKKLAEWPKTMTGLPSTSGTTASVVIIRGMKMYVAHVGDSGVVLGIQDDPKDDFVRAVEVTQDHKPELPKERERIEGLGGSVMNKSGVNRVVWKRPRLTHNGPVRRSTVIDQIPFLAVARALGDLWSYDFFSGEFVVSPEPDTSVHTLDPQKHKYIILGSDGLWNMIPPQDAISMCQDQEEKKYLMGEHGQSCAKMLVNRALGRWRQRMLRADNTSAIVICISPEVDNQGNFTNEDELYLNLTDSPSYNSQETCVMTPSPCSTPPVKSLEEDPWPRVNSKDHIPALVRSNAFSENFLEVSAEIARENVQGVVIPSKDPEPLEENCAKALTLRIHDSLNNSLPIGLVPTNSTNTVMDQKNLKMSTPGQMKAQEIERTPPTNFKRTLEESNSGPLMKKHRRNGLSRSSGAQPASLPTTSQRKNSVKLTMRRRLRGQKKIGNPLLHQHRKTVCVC
Chain of Cytochrome P450 2C9 (Homo sapiens) (P11712 whole entry, looked up): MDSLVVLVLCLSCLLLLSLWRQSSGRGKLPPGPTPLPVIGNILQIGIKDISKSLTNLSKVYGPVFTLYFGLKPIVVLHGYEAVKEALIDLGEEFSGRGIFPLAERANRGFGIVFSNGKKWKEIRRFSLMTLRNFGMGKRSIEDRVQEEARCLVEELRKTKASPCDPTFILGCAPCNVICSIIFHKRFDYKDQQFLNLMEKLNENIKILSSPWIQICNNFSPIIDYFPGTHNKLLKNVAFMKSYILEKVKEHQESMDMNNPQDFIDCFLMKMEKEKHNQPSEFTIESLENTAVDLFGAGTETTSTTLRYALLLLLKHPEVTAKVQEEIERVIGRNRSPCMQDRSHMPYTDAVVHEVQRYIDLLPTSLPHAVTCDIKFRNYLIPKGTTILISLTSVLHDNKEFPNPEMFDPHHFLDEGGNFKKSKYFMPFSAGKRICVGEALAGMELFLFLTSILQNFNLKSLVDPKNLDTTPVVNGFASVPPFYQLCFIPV
Chain of Cytochrome P450 2D6 (Homo sapiens) (P10635 whole entry, looked up): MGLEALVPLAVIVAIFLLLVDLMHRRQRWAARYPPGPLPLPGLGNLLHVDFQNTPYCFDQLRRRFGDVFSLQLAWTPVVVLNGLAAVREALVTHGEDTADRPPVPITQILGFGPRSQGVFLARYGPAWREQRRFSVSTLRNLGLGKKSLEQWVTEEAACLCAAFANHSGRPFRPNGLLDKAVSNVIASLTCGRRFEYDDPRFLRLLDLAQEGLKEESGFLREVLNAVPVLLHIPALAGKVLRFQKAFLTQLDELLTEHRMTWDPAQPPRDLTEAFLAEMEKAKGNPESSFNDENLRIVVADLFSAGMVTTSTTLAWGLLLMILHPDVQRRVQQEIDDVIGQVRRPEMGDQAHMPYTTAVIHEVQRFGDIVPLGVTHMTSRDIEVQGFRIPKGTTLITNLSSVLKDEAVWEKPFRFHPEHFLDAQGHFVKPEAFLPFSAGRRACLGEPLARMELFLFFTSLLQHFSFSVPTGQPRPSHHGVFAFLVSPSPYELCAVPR
Chain of Calcium and integrin-binding protein 1 (Homo sapiens) (Q99828 whole entry, looked up): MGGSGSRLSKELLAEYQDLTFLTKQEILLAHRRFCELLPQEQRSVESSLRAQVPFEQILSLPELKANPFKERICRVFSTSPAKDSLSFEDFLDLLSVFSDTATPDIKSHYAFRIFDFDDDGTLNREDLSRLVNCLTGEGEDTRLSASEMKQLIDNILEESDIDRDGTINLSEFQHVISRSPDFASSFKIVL
Chain of Single-stranded DNA cytosine deaminase (Homo sapiens) (Q9GZX7 whole entry, looked up): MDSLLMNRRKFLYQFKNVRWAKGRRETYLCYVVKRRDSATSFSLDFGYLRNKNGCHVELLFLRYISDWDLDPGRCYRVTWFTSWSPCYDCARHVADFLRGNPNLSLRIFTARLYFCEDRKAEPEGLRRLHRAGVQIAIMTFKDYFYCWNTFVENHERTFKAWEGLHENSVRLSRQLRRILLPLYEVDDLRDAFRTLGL
Chain of Cytochrome P450 3A4 (Homo sapiens) (P08684 whole entry, looked up): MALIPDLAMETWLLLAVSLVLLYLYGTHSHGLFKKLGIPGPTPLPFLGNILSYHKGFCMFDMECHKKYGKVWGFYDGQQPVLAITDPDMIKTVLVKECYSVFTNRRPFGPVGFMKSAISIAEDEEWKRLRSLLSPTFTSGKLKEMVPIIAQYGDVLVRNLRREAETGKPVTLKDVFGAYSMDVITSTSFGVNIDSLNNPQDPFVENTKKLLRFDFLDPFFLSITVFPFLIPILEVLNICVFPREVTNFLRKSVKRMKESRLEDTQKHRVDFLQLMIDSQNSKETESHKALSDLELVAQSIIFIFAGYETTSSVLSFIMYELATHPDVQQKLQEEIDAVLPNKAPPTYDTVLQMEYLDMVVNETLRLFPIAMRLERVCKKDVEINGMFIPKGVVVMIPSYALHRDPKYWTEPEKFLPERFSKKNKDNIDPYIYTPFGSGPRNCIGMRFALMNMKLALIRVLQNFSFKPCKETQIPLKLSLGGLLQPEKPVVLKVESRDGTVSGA

C[N+](C)(C)CC(=O)[O-]
inactive: [1] | [2] | [3] | [4]

CCCCC/C=C\CC(O)/C=C/c1cccc(CC(O)CCCCO)n1 (configuration not stated)
inactive: [1] | [2] | [3] | [4]

CO/S(=N\S(=O)(=O)c1ccc(Cl)cc1)c1ccc([N+](=O)[O-])cc1 (configuration not stated)
inactive: [1] | [2] | [3] | [4]

CN1CCC[C@H]1c1cccnc1
inactive: [1] | [2] | [3] | [4]

O=C1CN(/N=C/c2ccc([N+](=O)[O-])o2)C(=O)N1
inactive: [5] | [3] | [6] | [7]

O=c1[nH]c2cc(Cl)c(Cl)cc2[nH]c1=O
inactive: [1] | [2] | [3] | [4]

OC[C@H]1O[C@@H](n2cnc3c(Nc4ccccc4)ncnc32)[C@H](O)[C@@H]1O
inactive: [1] | [2] | [3] | [4]

COc1cccc2c1C(=O)c1c(O)c3c(c(O)c1C2=O)C[C@@](O)(C(=O)CO)C[C@@H]3O[C@H]1C[C@H](N)[C@H](O[C@@H]2CCCCO2)[C@H](C)O1
inactive: [5] | [4] | [8]
active: [6] 10 µM | [7] 12.3 µM

Nc1ccc([N+](=O)[O-])cc1O
inactive: [5] | [9]
active: [7] 39.9 µM

COC(=O)c1nc(Cl)c(Cl)nc1N
inactive: [5] | [9] | [4] | [8] | [7]

N#C/C(=C\c1ccc(O)c(O)c1)C(=O)NCCCc1ccccc1
inactive: [1] | [2]

COc1ccccc1N1CCN(CCN(C(=O)c2ccc(I)cc2)c2ccccn2)CC1
inactive: [1] | [2] | [3]

O=C(O)/C=C/C(O)c1ccc(Cl)cc1 (configuration not stated)
inactive: [1] | [2] | [3] | [4]

O=c1[nH]c2ccccc2n1CCCN1CCN(C(c2ccccc2)c2ccccc2)CC1
active: [8] 0.055 µM
inactive: [5] | [3]

NCCNC(=O)c1ncsc1-c1cccc(F)c1
inactive: [1] | [2] | [3] | [4]

CCCCCCCCCCCCCCCC(=O)NCC(COP(=O)([O-])OCC[N+](C)(C)C)OCC (configuration not stated)
inactive: [1] | [2] | [3] | [4]

Oc1c(Br)cc(Br)c2cccnc12
inactive: [5] | [4] | [8] | [10] | [7]
active: [6] 5.62 µM

N.N.O=C(O)C1(C(=O)O)CCC1.[Pt]
inactive: [1] | [2] | [3]

CCCSc1ccc2nc(NC(=O)OC)[nH]c2c1
inactive: [5] | [9] | [4] | [8] | [7]

C#CCN1C(C)=C(C(=O)OC)C(c2cccc([N+](=O)[O-])c2)C(C(=O)OCC)=C1C (configuration not stated)
inactive: [1] | [2] | [3] | [4]

CCCCCC(O)c1cccc(OCc2ccc3ccccc3n2)c1 (configuration not stated)
inactive: [1] | [2] | [3] | [4]

O=Cc1ccc(O)c(O)c1O
inactive: [3] | [6] | [8] | [7]
